# Source: PubChem BioAssay (Tox21)
# Records with an inconclusive call do not appear. A number with no mark means an inactive call. Calls of active or inactive are those of the source. Calls come from the whole dose curve; as a rule, active = well fitted activation curve with a large enough effect in the repeat runs; inconclusive = weak or mixed curves; inactive = no such curve, though single readings can be large or run the other way.
# Assay: qHTS assay for small molecules that induce genotoxicity in human embryonic kidney cells expressing luciferase-tagged ATAD5 (AID 651632); note: nearly all actives have a fitted effect of over 15% in size
# Settings: HEK293T ATAD5-luciferase induction, 16 h; series mostly up to 83.3 µM; activation: at the top concentration
# Text: U.S. Tox21 Program National Center for Advancing Translational Sciences [NCATS] NIH Chemical Genomics Center [NCGC] U.S. Environmental Protection Agency [EPA] National Institutes of Environmental Health Sciences [NIEHS] National Toxicology Program [NTP] U.S. Food and Drug Administration [FDA] Tox21 Assay Overview: As cancer cells divide rapidly and during every cell division they need to duplicate their genome by DNA replication. The failure to do so results in the cancer cell death. Based on this concept, many chemotherapeutic agents were developed but have limitations such as low efficacy and severe side effects etc. A new cell based assay was developed to find the compounds that effectively block DNA replication either by directly damaging DNA or by inhibiting other cellular mechanisms. Enhanced Level of Genome Instability Gene 1 (ELG1; human ATAD5) protein levels increase in response to various types of DNA damage. Using a luciferase reporter-gene tagged with ATAD5, a cell-based assay [developed by Kyungjae Myung, NHGRI, NIH] was used to measure the induction of ATAD5 in human embryonic kidney cells (HEK293T). So, increase in luciferase activity can be used to identify the compounds that cause genetic stress.
# Tox21 Assay Protocol Summary: For genotoxicity screening, 2,000 cells in 5 uL/well were dispensed into white, solid-bottom 1536-well plates using a Multidrop Combi (Thermo Scientific) dispenser. Following transfer of 23 nL compound or DMSO vehicle by a pin tool, the plates were incubated 16 hr at 37C and 5% CO2. 5 ul Amplite (AAT Bioquest, Inc.) was then added to each plate and following 30 min incubation at room temperature, luciferase activity was quantified on a ViewLux CCD-based plate reader.
# % is set by controls: 0 for no effect and ±100 for the full control effect; potency is the fitted concentration of half-maximal effect.
SMILES,activation,Potency
COc1cc(C[C@H](C)N)c(OC)cc1C,-1.24% [at 95.3 µM],–
CCCCCCC(=O)O[C@H]1CC[C@H]2[C@@H]3CC[C@H]4CC(=O)C=C(C)[C@]4(C)[C@H]3CC[C@]12C,1.99%,–
C[N+]1(C)CCCCC1COC(=O)C(O)(c1ccccc1)c1ccccc1 (stereo not given),2.61%,–
NCC[C@H](O)C(=O)N[C@@H]1C[C@H](N)[C@@H](O[C@H]2O[C@H](CN)[C@@H](O)[C@H](O)[C@H]2N)[C@H](O[C@@H]2O[C@H](CO)[C@@H](O)[C@H]2O)[C@H]1O,5.72% [at 39.1 µM],–
CCCCc1ccc(C(=O)O)nc1,-4.39%,–
Cc1ccccc1-n1c(CF)nc2ccc(N)cc2c1=O,1.4%,–
F/C(COc1ccc2c(c1)[nH]c1ccccc12)=C1/CN2CCC1CC2,6.29%,–
COc1ccc(C(c2ccc(OC)cc2)C(Cl)(Cl)Cl)cc1,-7.72%,–
CCNC(C)Cc1cccc(C(F)(F)F)c1 (stereo not given),-1.98%,–
CN1CCCC(=C(c2cccs2)c2cccs2)C1,-4.73%,–
C[C@@H](Cc1ccccc1)N(C)C,-2.51%,–
C[C@]12CC[C@@H]3c4ccc(OC(=O)N(CCCl)CCCl)cc4CC[C@H]3[C@@H]1CC[C@@H]2OP(=O)(O)O,–,inactive
CCCC(=O)OC(C(Cl)(Cl)Cl)P(=O)(OC)OC (stereo not given),-4.47%,–
C[C@@H]1[C@H](O)[C@@H](C)/C=C/C=C/CC/C=C/C=C/C=C/C=C/[C@H](O[C@H]2O[C@@H](C)[C@H](O)[C@@H](N)[C@H]2O)CC2O[C@](O)(C[C@@H](O)[C@H](O)CC[C@@H](O)C[C@@H](O)C[C@@H](O)CC(=O)O[C@H]1C)C[C@H](O)[C@H]2C(=O)O,3.75%,–
CC(N)Cc1ccc(O)cc1 (stereo not given),2.12%,–
C[C@H]1CC[C@]2(NC1)O[C@H]1C[C@H]3[C@@H]4CC[C@H]5C[C@@H](O[C@@H]6O[C@H](CO)[C@H](O[C@@H]7O[C@H](CO)[C@@H](O)[C@H](O[C@@H]8OC[C@@H](O)[C@H](O)[C@H]8O)[C@H]7O[C@@H]7O[C@H](CO)[C@@H](O)[C@H](O)[C@H]7O)[C@H](O)[C@H]6O)CC[C@]5(C)[C@H]4CC[C@]3(C)[C@H]1[C@@H]2C,–,1.33 µM (active)
CC(=O)OCC(=O)[C@H]1CC[C@H]2[C@@H]3CC[C@H]4C[C@H](O)CC[C@]4(C)[C@H]3C(=O)C[C@]12C,-1.92% [at 39.1 µM],–
O=[N+]([O-])c1cc(I)c(O)c(I)c1,-17%,–
CO[C@H]1[C@@H](O)C[C@H](O[C@H]2[C@@H](O)C[C@H](O[C@H]3[C@@H](O)C[C@H](O[C@H]4CC[C@@]5(C)[C@H](CC[C@@H]6[C@@H]5C[C@@H](O)[C@]5(C)[C@@H](C7=CC(=O)OC7)CC[C@]65O)C4)O[C@@H]3C)O[C@@H]2C)O[C@@H]1C,-16.4%,–
O=c1ccc2cc(O[C@@H]3O[C@H](CO)[C@@H](O)[C@H](O)[C@H]3O)c(O)cc2o1,-1.74% [at 39.1 µM],–

SMILES,activation,Potency
Oc1ccc2c3c1O[C@H]1[C@@H](O)C=C[C@H]4[C@H](C2)NCC[C@@]341,2.29%,–
CC(=O)OC1CN2CCC1CC2 (stereo not given),1.78%,–
CCC(C)(S(=O)(=O)CC)S(=O)(=O)CC,1.82%,–
C1CN(P2(N3CC3)=NP(N3CC3)(N3CC3)=NP(N3CC3)(N3CC3)=N2)CCO1 (stereo not given),-2.05%,–
CN[C@@]1(c2ccccc2Cl)CCCCC1=O,4.81%,–
CC1(C)[C@H](C=C(Cl)Cl)[C@H]1C(=O)OCc1c(F)c(F)cc(F)c1F,2.82%,–
CN1[C@@H]2CC[C@H]1CC(OC1c3ccccc3CCc3ccccc31)C2 (stereo not given in full),-5.79% [at 39.1 µM],–
O=P(O)(O)C(Cl)(Cl)P(=O)(O)O,-0.961%,–
CC(=O)[C@H]1CC[C@H]2[C@@H]3CC[C@@H]4C[C@H](O)CC[C@]4(C)[C@H]3CC[C@]12C,-2.85%,–
CCOC(=O)C1(c2ccccc2)CCCN(C)CC1 (stereo not given),3.07%,–
[S]=[Sb](=[S])[S][Sb](=[S])=[S],-1.21%,–
CCC(=O)O[C@]1(c2ccccc2)CCN(C)C[C@H]1C,-0.549%,–
O=C1CCCCC1CN1CCCCC1 (stereo not given),1.77%,–
CN1C(=O)CC(=O)N(c2ccccc2)c2cc(Cl)ccc21,5.26%,–
C[C@]12N[C@H](Cc3ccccc31)c1ccccc12,–,inactive
O=C(O)CCCO,3.72% [at 95.3 µM],–
CNc1ccc(C(=O)CC(O)CCC(C)C2OC(=O)CC(O)CC(=O)CC(O)CC(O)CC(O)CC(O)CC3(O)CC(O)C(C(=O)OC)C(CC(O[C@@H]4O[C@H](C)[C@@H](O)[C@H](N)[C@@H]4O)/C=C/C=C/C=C/C=C/C=C/C=C/C=C/C2C)O3)cc1 (stereo not given in full),-3.12%,–
Cc1nnc2n1-c1ccc(Cl)cc1C(c1ccccc1)=NC2,–,13.3 µM (active)
CCC(=O)O[C@@](Cc1ccccc1)(c1ccccc1)[C@@H](C)CN(C)C,-1.58% [at 39.1 µM],–
CN1CSC(=S)N(C)C1,–,inactive
